Data reported in the supplement of paper PMC10849652.
The full data set covers some 7,900 targets. This sample favours those with a hit. About 0.6% of all pairs of compound and target were hits.

Assays:
Test in all cases: log2 fold change, soluble protein after heating vs DMSO (PISA); higher = thermal stabilisation; K562 cells, 10 uM, 30 min; active = over 0.2 and 3.5 SD of the protein, either way, in both replicates (recomputed)
IRAK-1-4 Inhibitor I = compound: C1COCCN1CCN2C3=CC=CC=C3N=C2NC(=O)C4=CC(=CC=C4)[N+](=O)[O-] [IRAK-1-4 Inhibitor I]
In short: (§1)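 K562 cells at 2×10^6 cells/mL were treated for 30 min with 10 μM compound, and aliquots were heated for 3 min over 48°C-58°C before pooling. Extraction used PBS with 0.5% NP-40 at 4°C, and soluble protein was the supernatant after 21,000xg for 90 min, measured by TMTpro 16plex LC-MS/MS with channel sums equalised. Thermal stability values, relative to control samples and from duplicates, are log2 fold changes.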

[1] = compound: CC(=O)c1cnc2ccc(-c3cc(Cl)c(O)c(Cl)c3)nc2c1N[C@H]1CC[C@H](CN(C)C)CC1
In short: as §1

ralimetinib = compound: CC(C)(C)Cn1c(N)nc2ccc(-c3[nH]c(C(C)(C)C)nc3-c3ccc(F)cc3)nc21 [ralimetinib]
In short: as §1

[2] = compound: CC(C)(O)CC(=O)NCCn1ccc2ncnc(Nc3ccc(Oc4cccc(C(F)(F)F)c4)c(Cl)c3)c21
In short: as §1

[3] = compound: CC(C)C1=C2N=C(C=C(N2N=C1)NCC3=CC=CC=C3)NCCCCCCN
In short: as §1

[4] = compound: CC(C)C[C@@H](C=O)NC(=O)[C@H](CC(C)C)NC(=O)[C@H](CC(C)C)NC(=O)OCc1ccccc1
In short: as §1

pinometostat = compound: CC(C)N(C[C@H]1O[C@@H](n2cnc3c(N)ncnc32)[C@H](O)[C@@H]1O)[C@H]1C[C@@H](CCc2nc3cc(C(C)(C)C)ccc3[nH]2)C1 [pinometostat]
In short: as §1

[5] = compound: CC1=C(C2=C(C=C1)C(=O)C3=CC=CC=C3N2CCCN)C
In short: as §1

[6] = compound: CC1=C(C=C(C=C1)NC(=O)C2=CC(=CC=C2)C(C)(C)C#N)NC3=CC4=C(C=C3)N=CN(C4=O)C
In short: as §1

[7] = compound: CC1=C(C=C(C=C1)NC(=O)C2=CC(=CC=C2)N(C)C)NC(=O)C3=CC=C(C=C3)O
In short: as §1

[8] = compound: CC1=NC(=CC=C1)C2=C(N=C(N2)C(C)(C)C)C3=CC4=NC=CN=C4C=C3
In short: as §1

Nexturastat A = compound: CCCCN(Cc1ccc(C(=O)NO)cc1)C(=O)Nc1ccccc1 [Nexturastat A]
In short: as §1

givinostat = compound: CCN(CC)Cc1ccc2cc(COC(=O)Nc3ccc(C(=O)NO)cc3)ccc2c1 [givinostat]
In short: as §1

ibrutinib = compound: C=CC(=O)N1CCC[C@@H](n2nc(-c3ccc(Oc4ccccc4)cc3)c3c(N)ncnc32)C1 [ibrutinib]
In short: as §1

[9] = compound: CC1=C(C(CC(=O)N1)C2=CC=C(C=C2)C(F)(F)F)C(=O)NC3=C(C=C4C(=C3)C=NN4)F
In short: as §1

vemurafenib = compound: CCCS(=O)(=O)Nc1ccc(F)c(C(=O)c2c[nH]c3ncc(-c4ccc(Cl)cc4)cc23)c1F [vemurafenib]
In short: as §1

[10] = compound: CCCc1cc(C)[nH]c(=O)c1CNC(=O)c1cc(-c2ccnc(N3CCN(C)CC3)c2)cc2c1cnn2C(C)C
In short: as §1

barasertib = compound: CCN(CCCOc1ccc2c(Nc3cc(CC(=O)Nc4cccc(F)c4)[nH]n3)ncnc2c1)CCOP(=O)(O)O [barasertib]
In short: as §1

[11] = compound: CC1=CC=C(C=C1)SC2=C3C=C(SC3=CN=C2)C(=O)N
In short: as §1

[12] = compound: CCCS(=O)(=O)Nc1ccc(F)c(C(=O)c2c[nH]c3ncc(Cl)cc23)c1F
In short: as §1

Measured: log2 fold change

XRCC1 (UniProt P18887)
Sequence of UniProt P18887 (P18887 whole entry, looked up): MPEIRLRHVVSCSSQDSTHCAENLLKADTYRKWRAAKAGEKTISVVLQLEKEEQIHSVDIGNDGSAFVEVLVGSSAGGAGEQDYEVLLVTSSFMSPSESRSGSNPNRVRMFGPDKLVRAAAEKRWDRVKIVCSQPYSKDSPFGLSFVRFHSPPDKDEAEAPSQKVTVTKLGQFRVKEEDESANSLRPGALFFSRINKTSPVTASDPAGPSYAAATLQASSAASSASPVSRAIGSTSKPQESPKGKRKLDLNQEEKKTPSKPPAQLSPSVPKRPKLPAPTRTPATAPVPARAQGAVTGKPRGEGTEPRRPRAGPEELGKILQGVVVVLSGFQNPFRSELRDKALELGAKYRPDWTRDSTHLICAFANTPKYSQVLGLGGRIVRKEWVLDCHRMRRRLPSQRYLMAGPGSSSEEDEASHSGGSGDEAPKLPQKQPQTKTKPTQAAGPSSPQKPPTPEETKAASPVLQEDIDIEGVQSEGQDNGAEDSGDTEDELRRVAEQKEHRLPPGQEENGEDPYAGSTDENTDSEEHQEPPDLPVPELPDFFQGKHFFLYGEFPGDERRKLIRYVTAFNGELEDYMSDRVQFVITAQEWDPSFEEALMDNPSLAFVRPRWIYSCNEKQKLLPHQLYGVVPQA
inactive: IRAK-1-4 Inhibitor I 0.13 | [1] 0.027 | ralimetinib -0.115 | [2] -0.368 | [3] -0.066 | [4] 0.432 | pinometostat 0.41 | [5] -0.047 | [6] 0.049 | [7] 0.063 | [8] -0.222 | Nexturastat A 0.429 | givinostat 0.01

TRIM23 (UniProt P36406)
inactive: IRAK-1-4 Inhibitor I 0.064 | ibrutinib 0.072 | ralimetinib -0.034 | [3] 0.146 | [4] -0.019 | pinometostat -0.024 | [9] -0.044 | [5] 0.242 | [6] -0.025 | [7] -0.008 | [8] 0.036 | vemurafenib -0.022 | [10] 0.055 | givinostat 0.027 | barasertib 0.021

TOM1L2 (UniProt Q6ZVM7)
Sequence of UniProt Q6ZVM7 (Q6ZVM7 whole entry, looked up): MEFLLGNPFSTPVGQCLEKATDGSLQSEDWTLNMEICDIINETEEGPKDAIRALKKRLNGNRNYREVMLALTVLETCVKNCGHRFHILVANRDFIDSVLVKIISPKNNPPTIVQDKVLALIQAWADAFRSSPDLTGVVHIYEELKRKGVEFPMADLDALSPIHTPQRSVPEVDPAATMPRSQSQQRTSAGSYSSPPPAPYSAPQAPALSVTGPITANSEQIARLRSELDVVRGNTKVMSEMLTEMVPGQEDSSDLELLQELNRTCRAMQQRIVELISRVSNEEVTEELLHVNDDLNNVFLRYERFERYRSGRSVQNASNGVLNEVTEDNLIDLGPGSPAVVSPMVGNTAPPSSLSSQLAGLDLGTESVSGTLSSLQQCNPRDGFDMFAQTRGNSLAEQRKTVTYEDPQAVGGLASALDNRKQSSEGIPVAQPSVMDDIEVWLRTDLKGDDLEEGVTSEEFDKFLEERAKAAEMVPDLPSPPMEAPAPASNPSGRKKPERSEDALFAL
inactive: IRAK-1-4 Inhibitor I -0.049 | [1] -0.031 | [2] -0.089 | [3] 0.049 | pinometostat 0.036 | [9] -0.012 | [6] -0.038 | [8] -0.132 | Nexturastat A -0.046 | vemurafenib -0.008 | givinostat 0.025

WDR46, A0A0G2JJL1
inactive: IRAK-1-4 Inhibitor I -0.153 | ibrutinib 0.054 | [2] 0.269 | [3] 0.003 | pinometostat 0.325 | [9] 0.005 | [5] -0.353 | [6] -0.161 | [11] -0.229 | [8] -0.254 | Nexturastat A 0.194 | vemurafenib -0.09 | [12] 0.078 | [10] 0.19 | givinostat 0.15 | barasertib -0.248

VPS72 isoform 2 (UniProt Q15906)
Sequence of UniProt Q15906 (Q15906 whole entry, looked up): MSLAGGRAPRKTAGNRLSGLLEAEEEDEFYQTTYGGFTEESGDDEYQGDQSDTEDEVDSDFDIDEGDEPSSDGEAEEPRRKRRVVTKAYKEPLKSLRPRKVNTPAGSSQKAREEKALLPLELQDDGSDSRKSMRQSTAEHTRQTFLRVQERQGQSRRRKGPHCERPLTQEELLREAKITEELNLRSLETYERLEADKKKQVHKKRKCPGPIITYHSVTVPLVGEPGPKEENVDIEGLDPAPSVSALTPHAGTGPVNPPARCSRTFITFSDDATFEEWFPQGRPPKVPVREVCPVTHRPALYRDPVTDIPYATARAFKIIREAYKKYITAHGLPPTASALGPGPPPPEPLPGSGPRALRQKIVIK
active: [5] -0.473
inactive: ibrutinib 0.119 | [1] 0.033 | ralimetinib -0.122 | [2] -0.177 | [3] 0.133 | [4] -0.117 | [9] -0.092 | [6] -0.051 | [7] 0.196 | [11] 0.05 | Nexturastat A -0.17 | vemurafenib 0.025 | [12] -0.028 | [10] -0.042 | givinostat -0.014 | barasertib 0.001

TMEM219 (UniProt Q86XT9)
inactive: ibrutinib 0.115 | [1] 0.083 | [2] -0.015 | [3] 0.007 | [9] 0.031 | [5] -0.134 | [6] 0.021 | [11] 0.02 | Nexturastat A 0.311 | vemurafenib 0.172 | [12] -0.107 | givinostat -0.029 | barasertib -0.187

WDR4 isoform 3 (UniProt P57081)
inactive: ibrutinib -0.157 | [2] -0.126 | [6] -0.041 | Nexturastat A -0.031 | barasertib 0.08

TTC26
inactive: ibrutinib 0.035 | ralimetinib 0.204 | [4] -0.211 | [5] 0.062 | [7] 0.116 | barasertib -0.139
active: vemurafenib -0.598

TVP23C (UniProt Q96ET8)
Sequence of UniProt Q96ET8 (Q96ET8 whole entry, looked up): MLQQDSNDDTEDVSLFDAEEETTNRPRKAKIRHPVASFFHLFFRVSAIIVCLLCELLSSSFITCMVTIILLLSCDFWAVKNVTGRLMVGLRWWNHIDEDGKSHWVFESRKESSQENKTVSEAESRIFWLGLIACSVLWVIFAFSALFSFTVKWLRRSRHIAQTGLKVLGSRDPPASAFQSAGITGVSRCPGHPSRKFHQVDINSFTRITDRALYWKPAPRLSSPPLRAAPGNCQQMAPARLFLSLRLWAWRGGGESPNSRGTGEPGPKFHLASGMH
inactive: [1] 0.021 | [3] 0.011 | [5] 0.037 | [11] 0.024 | vemurafenib -0.022 | [12] -0.178 | [10] -0.118 | givinostat 0.043

XIAP (UniProt P98170)
inactive: ibrutinib -0.076 | [1] -0.105 | [2] -0.157 | [3] -0.05 | [9] 0 | [5] -0.002 | [6] -0.047 | [11] -0.045 | Nexturastat A -0.045 | vemurafenib 0.035 | [12] 0 | [10] -0.049 | givinostat 0.019 | barasertib 0

TRIQK (UniProt Q629K1)
Sequence of UniProt Q629K1 (Q629K1 whole entry, looked up): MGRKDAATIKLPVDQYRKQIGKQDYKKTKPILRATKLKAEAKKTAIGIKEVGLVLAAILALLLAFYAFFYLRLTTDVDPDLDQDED
inactive: IRAK-1-4 Inhibitor I -0.059 | ibrutinib 0.007 | ralimetinib -0.011 | [2] -0.054 | [4] -0.004 | pinometostat 0.104 | [5] 0.114 | [6] -0.022 | [7] -0.007 | [8] -0.173 | Nexturastat A -0.028 | [10] 0.014 | barasertib -0.041

UTP20 (UniProt O75691)
Sequence of UniProt O75691 (O75691 whole entry, looked up): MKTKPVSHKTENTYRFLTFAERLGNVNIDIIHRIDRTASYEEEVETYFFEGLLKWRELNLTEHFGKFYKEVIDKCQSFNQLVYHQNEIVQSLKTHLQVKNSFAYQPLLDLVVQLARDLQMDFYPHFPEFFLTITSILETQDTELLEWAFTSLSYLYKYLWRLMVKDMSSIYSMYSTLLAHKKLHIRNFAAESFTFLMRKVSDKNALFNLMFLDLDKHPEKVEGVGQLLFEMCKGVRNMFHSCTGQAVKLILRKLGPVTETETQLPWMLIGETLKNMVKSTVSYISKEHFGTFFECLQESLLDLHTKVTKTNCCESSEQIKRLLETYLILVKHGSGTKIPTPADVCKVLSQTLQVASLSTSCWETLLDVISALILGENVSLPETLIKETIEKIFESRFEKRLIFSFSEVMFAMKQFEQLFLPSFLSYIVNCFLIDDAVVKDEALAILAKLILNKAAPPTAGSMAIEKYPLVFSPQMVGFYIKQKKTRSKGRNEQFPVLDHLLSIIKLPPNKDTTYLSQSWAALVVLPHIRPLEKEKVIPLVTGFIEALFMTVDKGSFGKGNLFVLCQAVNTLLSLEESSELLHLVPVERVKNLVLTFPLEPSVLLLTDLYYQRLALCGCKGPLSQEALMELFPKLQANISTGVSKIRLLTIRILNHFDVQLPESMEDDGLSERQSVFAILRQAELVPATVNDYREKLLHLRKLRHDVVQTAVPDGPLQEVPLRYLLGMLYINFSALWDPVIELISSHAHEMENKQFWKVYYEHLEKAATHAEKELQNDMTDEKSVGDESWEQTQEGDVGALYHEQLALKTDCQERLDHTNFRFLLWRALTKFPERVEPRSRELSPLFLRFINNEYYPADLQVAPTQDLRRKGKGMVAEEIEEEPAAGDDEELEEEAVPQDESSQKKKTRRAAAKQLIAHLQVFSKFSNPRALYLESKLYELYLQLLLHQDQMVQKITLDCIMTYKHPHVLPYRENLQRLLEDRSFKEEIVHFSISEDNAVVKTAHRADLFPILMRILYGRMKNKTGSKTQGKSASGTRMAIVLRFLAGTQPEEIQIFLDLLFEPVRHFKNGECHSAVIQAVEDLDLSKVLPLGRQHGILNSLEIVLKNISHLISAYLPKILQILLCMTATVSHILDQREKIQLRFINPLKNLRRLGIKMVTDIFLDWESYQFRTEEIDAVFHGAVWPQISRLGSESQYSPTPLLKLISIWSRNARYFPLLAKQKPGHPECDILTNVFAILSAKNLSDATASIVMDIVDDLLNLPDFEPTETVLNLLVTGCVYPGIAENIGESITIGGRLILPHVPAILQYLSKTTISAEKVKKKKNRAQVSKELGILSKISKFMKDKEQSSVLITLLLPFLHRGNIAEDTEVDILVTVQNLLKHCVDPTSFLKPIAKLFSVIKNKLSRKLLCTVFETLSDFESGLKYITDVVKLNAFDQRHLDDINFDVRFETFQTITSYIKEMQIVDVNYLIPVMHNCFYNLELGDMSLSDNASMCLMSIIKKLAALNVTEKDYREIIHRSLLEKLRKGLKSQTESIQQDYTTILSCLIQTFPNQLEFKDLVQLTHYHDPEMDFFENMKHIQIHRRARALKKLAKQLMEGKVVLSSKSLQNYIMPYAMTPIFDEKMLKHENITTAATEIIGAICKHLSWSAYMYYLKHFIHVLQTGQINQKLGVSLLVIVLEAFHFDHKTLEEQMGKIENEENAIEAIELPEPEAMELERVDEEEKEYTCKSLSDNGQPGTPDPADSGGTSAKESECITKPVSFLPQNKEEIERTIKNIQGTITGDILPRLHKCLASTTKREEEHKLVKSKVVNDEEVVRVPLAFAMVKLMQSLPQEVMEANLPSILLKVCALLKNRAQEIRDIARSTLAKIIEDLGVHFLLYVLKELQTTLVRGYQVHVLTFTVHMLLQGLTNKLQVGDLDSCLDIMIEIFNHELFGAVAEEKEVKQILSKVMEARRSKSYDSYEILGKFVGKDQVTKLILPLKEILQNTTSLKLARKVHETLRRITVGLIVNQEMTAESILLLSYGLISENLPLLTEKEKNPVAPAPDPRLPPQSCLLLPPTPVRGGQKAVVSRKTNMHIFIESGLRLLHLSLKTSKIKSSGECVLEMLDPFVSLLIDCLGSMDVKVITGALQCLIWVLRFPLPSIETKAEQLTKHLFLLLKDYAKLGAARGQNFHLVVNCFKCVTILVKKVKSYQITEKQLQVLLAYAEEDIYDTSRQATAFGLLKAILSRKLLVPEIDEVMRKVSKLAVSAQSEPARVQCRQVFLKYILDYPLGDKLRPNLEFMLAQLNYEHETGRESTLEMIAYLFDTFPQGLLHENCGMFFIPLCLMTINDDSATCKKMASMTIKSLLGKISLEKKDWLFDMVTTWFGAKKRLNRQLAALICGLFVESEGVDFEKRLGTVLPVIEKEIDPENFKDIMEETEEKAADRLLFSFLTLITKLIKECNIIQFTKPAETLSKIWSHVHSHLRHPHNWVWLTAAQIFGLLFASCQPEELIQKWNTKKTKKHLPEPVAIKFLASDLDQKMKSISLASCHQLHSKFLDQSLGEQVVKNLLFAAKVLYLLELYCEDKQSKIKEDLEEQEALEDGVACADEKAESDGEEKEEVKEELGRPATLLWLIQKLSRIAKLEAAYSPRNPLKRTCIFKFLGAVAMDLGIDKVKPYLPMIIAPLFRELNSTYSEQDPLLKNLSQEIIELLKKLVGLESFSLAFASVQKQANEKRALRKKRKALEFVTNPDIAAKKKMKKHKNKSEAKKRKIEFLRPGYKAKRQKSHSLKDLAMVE
inactive: [2] -0.172 | [3] 0.081 | [5] 0 | [11] 0.037 | [12] -0.086 | givinostat 0.463
active: Nexturastat A 0.755

TMEM268 isoform 3 (UniProt Q5VZI3)
Sequence of UniProt Q5VZI3 (Q5VZI3 whole entry, looked up): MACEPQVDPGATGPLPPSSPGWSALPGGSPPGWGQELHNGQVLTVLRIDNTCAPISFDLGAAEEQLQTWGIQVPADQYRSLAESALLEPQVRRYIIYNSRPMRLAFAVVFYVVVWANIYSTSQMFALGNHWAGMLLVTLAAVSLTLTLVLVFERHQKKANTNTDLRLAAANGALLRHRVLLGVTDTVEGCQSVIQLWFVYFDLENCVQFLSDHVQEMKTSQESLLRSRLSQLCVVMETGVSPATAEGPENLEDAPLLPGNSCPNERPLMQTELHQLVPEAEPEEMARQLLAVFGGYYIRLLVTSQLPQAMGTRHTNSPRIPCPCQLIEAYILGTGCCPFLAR
inactive: ibrutinib 0.036 | [1] -0.042 | ralimetinib -0.056 | [2] -0.334 | [3] -0.095 | [4] -0.016 | [9] -0.033 | [5] 0.014 | [6] 0.056 | [7] 0.024 | [11] -0.178 | Nexturastat A 0.124 | [12] 0.083 | [10] 0.18 | givinostat 0.11 | barasertib -0.461

XAB2 (UniProt Q9HCS7)
inactive: IRAK-1-4 Inhibitor I -0.036 | ralimetinib 0.14 | [2] -0.138 | [4] -0.041 | pinometostat 0.181 | [7] -0.027 | [8] -0.034 | Nexturastat A 0.469 | [10] 0.168
